MCF10A rereplic – DNA re-replication induction in MCF 10a cells; AID 624296; MCF 10A DNA re-replication, Hoechst nuclear intensity, 48 h; 2.9% of 350,000 active; Potency, µM (doses to about 46.1 µM), actives largely listed as activators; note: nearly all actives have a fitted effect of over 50% in size
HT1080NT lethal – kills 2HG-producing HT-1080-NT fibrosarcoma cells; Potency, µM (doses to about 46.1 µM), actives largely listed as cytotoxic; 1.6% of 360,000 active; HT-1080-NT fibrosarcoma viability, CellTiter-Glo ATP luminescence, 48 h;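 note: NT is the 2HG producing partner of a matched IDH1 knockdown line; nearly all actives have a fitted effect of over 55% in size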
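A 48-hour cytotoxicity screen used HT-1080-NT cells plated 2 hours before compound delivery. ATP-based CellTiter-Glo luminescence measured viability, normalized to DMSO and no-cell controls.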
HT1080 IDH1KD tx – toxicity to HT-1080 IDH1 knockdown cells (counter line); HT-1080 IDH1 knockdown viability, ATP luminescence, 48 h; Potency, µM (series often up to 46.1 µM), hits mostly cytotoxic; 2% of 360,000 active; AID 686971
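Knockdown cells (IDH1KD HT-1080) received compounds 2 h after plating at 750 cells/well and were kept 48 h at 37 °C in 5% FBS RPMI. A CellTiter-Glo luminescence read gave % activity for curve fitting.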
KB-3-1 cytotox – kills parental KB-3-1 adenocarcinoma cells | Potency, µM (doses to about 46.1 µM), usual class: cytotoxic | AID 1347075 | KB-3-1 viability, CellTiter-Glo ATP luminescence, 72 h | 1.4% of 400,000 active; note: nearly all actives have a fitted effect of over 60% in size
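Screening of KB-3-1 cells (DMEM, 10% FBS, phenol-red free) ran from lowest to highest compound concentration; after 72 h at 37 °C viability was read luminescently and curves fitted.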
SW480 rereplic – inducers of DNA re-replication in SW480 colon cancer cells; SW480 DNA re-replication, Hoechst DNA content imaging, 48 h; 1.8% of 340,000 active; Potency, µM (doses to about 46.1 µM), most hits filed as activators; note: nearly all actives have a fitted effect of over 55% in size
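250 cells/well; 23 nL cpd via pin tool; 48 hr, 37 C, 5% CO2; Hoechst 40 min; imager read of total nuclear intensity, ex 405/em 500-530 nm.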
KB-V1 cytotox – KB-V1 MDR subline cytotoxicity; Potency, µM (doses to about 46.1 µM), hits mostly cytotoxic; AID 1347076; 3.4% of 400,000 active; KB-V1 MDR cells viability, CellTiter-Glo, 72 h; note: nearly all actives have a fitted effect of over 60% in size
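In this primary screen, KB-V1 cells overexpressing P-gp are incubated with library compounds (lowest to highest concentration) for 72 h at 37 degrees C before a luminescent ATP viability read.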
Large screens that a line does not name were inactive. Shown are actives, neighbours in structure and some others; about 7.9% of the full set was active somewhere. Calls come from the whole dose curve; as a rule, active = well fitted curve in the direction sought with a large enough effect; inconclusive = small, poorly fitted or top-dose-only effect, or another doubt; inactive = no such curve, though single readings can be large; an effect the other way counts as inactive or inconclusive.

Cc1nc(SCc2nc3ccc(Br)cc3[nH]2)c2oc3ccccc3c2n1	MCF10A rereplic inconclusive (no result: HT1080NT lethal, HT1080 IDH1KD tx)
COc1ccc(-c2cc3nc(-c4ccccc4)cc(N4CCN(C(=O)c5ccsc5)CC4)n3n2)cc1	none (no result: MCF10A rereplic, SW480 rereplic)
COC(=O)c1c(C)nc(C)c(C(=O)OC)c1-c1ccc(OC)c(OC)c1	none
O=C(CCc1c[nH]c2ccccc12)Nc1ncccc1O	none
Cc1ccccc1NC(=O)C(Cl)=C(Cl)Cl	MCF10A rereplic 18µM, HT1080NT lethal inconclusive, HT1080 IDH1KD tx inconclusive, KB-3-1 cytotox inconclusive, SW480 rereplic inconclusive, KB-V1 cytotox inconclusive
CCc1cccc(C)c1NC(=O)CSc1nnc(-c2cc3cc(Br)ccc3o2)n1CC	MCF10A rereplic inconclusive, KB-3-1 cytotox inconclusive, SW480 rereplic inconclusive, KB-V1 cytotox 21µM
O=C(NCC(=O)N1CCN(Cc2ccccc2)CC1)c1cc(Cl)cc([N+](=O)[O-])c1	HT1080 IDH1KD tx inconclusive, KB-3-1 cytotox 23.1µM, KB-V1 cytotox inconclusive
N#CCC(=O)Nc1ccc(C(=O)OC(C(=O)Nc2cc(C(F)(F)F)ccc2Cl)c2ccccc2)cc1 (stereo unspecified)	MCF10A rereplic inconclusive, KB-3-1 cytotox inconclusive, SW480 rereplic inconclusive, KB-V1 cytotox 15µM
CC(OC(=O)CCC(=O)c1cccs1)C(=O)Nc1ccccc1[N+](=O)[O-] (stereo unspecified)	KB-V1 cytotox inconclusive
O=C(C1CCN(Cc2ccc(Cl)cc2)CC1)N1CCN(C(c2ccccc2)c2ccccc2)CC1	MCF10A rereplic inconclusive, HT1080NT lethal inconclusive, HT1080 IDH1KD tx inconclusive, KB-3-1 cytotox 20.6µM, SW480 rereplic inconclusive, KB-V1 cytotox inconclusive
O=C1CN2C(=Nc3ccc(Cl)cc3C2c2ccccc2)CN1 (stereo unspecified)	none
CCN(CC)c1ccc(C(=O)NNC(=O)Cn2c(=O)cnc3ccccc32)cc1	none (no result: MCF10A rereplic, SW480 rereplic)
CC(C)[C@H](NC(=O)C1CCCC1)c1nc2ccccc2[nH]1	MCF10A rereplic 9.2µM, SW480 rereplic inconclusive
Cc1cc(-c2ccccc2)nc(SCC(=O)c2cccc([N+](=O)[O-])c2)n1	MCF10A rereplic inconclusive, HT1080NT lethal inconclusive, HT1080 IDH1KD tx inconclusive, SW480 rereplic 16µM, KB-V1 cytotox inconclusive
N#CC1=C2SC=C(c3ccc(Br)cc3)N2CCCC1=O	KB-V1 cytotox inconclusive
NC(=O)C1CCN(c2nc(C3CC3)nc3c2nnn3Cc2ccccc2Cl)CC1	MCF10A rereplic 20.6µM
CCOc1ccc(-n2c(-c3ccccc3)c[n+]3c2CCCCC3)cc1	HT1080NT lethal inconclusive, HT1080 IDH1KD tx 13µM, KB-3-1 cytotox 10µM, KB-V1 cytotox inconclusive
O=C(NCc1cccs1)c1cc(-c2ccccc2)nc2ccccc12	MCF10A rereplic inconclusive, KB-V1 cytotox inconclusive
COc1ccc(CCNC(=O)c2ccccc2OCc2c(C)noc2C)cc1	KB-V1 cytotox 5.8µM
COC(=O)CCc1c(C)c(C(=O)c2cccc(OC)c2OC)c2ccccn12	none
CC/C(=N/NS(=O)(=O)c1ccc(Cl)cc1)c1ccc(O)cc1	none (no result: SW480 rereplic)
Cc1cc(C)cc(OCC(=O)Nc2cccc(-c3nnc(-c4ccco4)o3)c2)c1	KB-V1 cytotox 15µM
CCCCN1C(C(=O)c2ccccc2)=C(OC(=O)CC)c2ccccc2S1(=O)=O	KB-3-1 cytotox 15µM (no result: MCF10A rereplic, HT1080NT lethal, HT1080 IDH1KD tx, SW480 rereplic)
CCOc1ccc(CN(C(=O)c2ccccn2)c2ccc(OC)c(Cl)c2)cc1	MCF10A rereplic 23µM, HT1080NT lethal inconclusive, HT1080 IDH1KD tx inconclusive, KB-3-1 cytotox inconclusive, SW480 rereplic inconclusive, KB-V1 cytotox inconclusive
COc1ccccc1C(=O)NCCCNc1nc2cc(C)cc(C)c2cc1C#N	KB-V1 cytotox inconclusive (no result: MCF10A rereplic, SW480 rereplic)
N#Cc1ccccc1NC(=O)CSc1nnc(-c2ccccc2)n1-c1ccccc1	MCF10A rereplic inconclusive, KB-3-1 cytotox inconclusive, SW480 rereplic 23.1µM, KB-V1 cytotox 14.6µM
CC(C)CCSc1cc(NCCO)c([N+](=O)[O-])c2nonc12	MCF10A rereplic inconclusive, HT1080NT lethal inconclusive, HT1080 IDH1KD tx 18µM, SW480 rereplic inconclusive
CCc1cccc(C)c1NC(=O)CN1C(=O)NC(CCc2ccccc2)C1=O (stereo unspecified)	none
Nc1c(N(CCC2=CCCCC2)C(=O)CCCOc2ccccc2)c(=O)[nH]c(=O)n1Cc1ccccc1	none
CCOC(=O)NC(NCc1ccccc1)(C(F)(F)F)C(F)(F)F	KB-3-1 cytotox inconclusive
CC(C)[C@H](NC(=O)NCCC1=CCCCC1)C(=O)O	none
O=S(=O)(Nc1ccc(Cl)cn1)c1ccccc1	none
CC(C)Cn1cc(F)c(=O)n(CC(C)C)c1=O	none
COc1cc(C2C(C#N)=C(N)Oc3cc(N(C)C)ccc32)cc2c1OCO2 (stereo unspecified)	MCF10A rereplic inconclusive, HT1080NT lethal 0.2µM, HT1080 IDH1KD tx inconclusive, KB-3-1 cytotox 0.82µM, KB-V1 cytotox 0.016µM
CCOC(=O)C1=C(C)NC2=C(C(=O)C(C(=O)OCC)C(c3ccco3)C2)C1c1ccccn1 (stereo unspecified)	SW480 rereplic 6.51µM
CC(C)CC(=O)N/N=C/c1c(N)n(C)c(=O)n(C)c1=O	KB-3-1 cytotox inconclusive
O=C(Nc1cccnc1)c1cc(F)cc(F)c1	none
O=C(/C=C/c1ccc([N+](=O)[O-])cc1)c1cccs1	SW480 rereplic inconclusive
COc1ccccc1-c1nnc(SC/C(O)=C(\C#N)c2nc3ccccc3[nH]2)n1C1CCCCC1	MCF10A rereplic inconclusive
O=C(Nn1c(COc2ccccc2)nc2ccccc2c1=O)C(Cl)(Cl)Cl	MCF10A rereplic inconclusive, SW480 rereplic 18.4µM
O=C(Nc1cccc(Cl)c1)c1ccc(F)c(S(=O)(=O)N2CCC3(CC2)OCCO3)c1	KB-3-1 cytotox inconclusive (no result: MCF10A rereplic, HT1080NT lethal, HT1080 IDH1KD tx, SW480 rereplic)
